Results as given in PubChem BioAssay (NCI).
Compounds without any hit were thinned out: in the full panel of roughly 79,000, 15% have a hit. Active and inactive are the calls of the source. No stated cut-off is given here; in the data, active means growth inhibition above about 70%; inactive means the rest.

Assays:
[1] = NCI Yeast Anticancer Drug Screen. Data for the rad52 strain (AID 147);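 further: 0% = growth of vehicle-treated control cultures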; details: S. cerevisiae rad52 mutant growth inhibition, hits give high values
Method in brief: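 Yeast strain carrying a DNA damage repair alteration was exposed to test compounds. Growth inhibition was measured relative to vehicle-treated controls.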

[2] = NCI Yeast Anticancer Drug Screen. Data for the wt1 strain (AID 149);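 further: 0% = growth of vehicle-treated wt1 cultures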; details: S. cerevisiae wt1 strain (SPY 50644) growth inhibition, hits give high values
Method in brief: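 wt1 yeast, compound-treated; % growth inhibition vs vehicle control.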

[3] = NCI Yeast Anticancer Drug Screen. Data for the rad50EPP+ strain (AID 151);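 further: 0% = growth of vehicle-treated control cultures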; details: S. cerevisiae rad50 mutant strain, hits give high values
Method in brief: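 Yeast strain carrying rad50 alteration (rad50EPP+) exposed to compounds; growth inhibition measured relative to vehicle-treated controls.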

[4] = NCI Yeast Anticancer Drug Screen. Data for the mgt1 strain (AID 153); details: S. cerevisiae mgt1 mutant growth inhibition, hits give high values
Method in brief: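 Yeast mgt1 strain (DNA repair/cell-cycle alteration panel) exposed to compounds; growth inhibition measured relative to vehicle-treated controls.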

[5] = NCI Yeast Anticancer Drug Screen. Data for the rad50 strain (AID 155);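 further: 0% = growth of vehicle-only cultures of the same strain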; details: S. cerevisiae rad50 strain growth inhibition, hits give high values
Method in brief: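 Genetically altered yeast (DNA repair pathway); compound treatment; growth inhibition vs vehicle ctrl.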

[6] = NCI Yeast Anticancer Drug Screen. Data for the mec2-1 strain (AID 157); details: S. cerevisiae mec2-1 strain, hits give high values
Method in brief: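 mec2-1 yeast strain, carrying an alteration in DNA damage repair or cell cycle control, was exposed to compounds; growth inhibition was measured relative to vehicle-treated controls.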

[7] = NCI Yeast Anticancer Drug Screen. Data for the rad14 strain (AID 159);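 further: 0% = growth of vehicle-treated control cultures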; details: S. cerevisiae rad14 strain growth inhibition, hits give high values
Method in brief: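 Test compounds were applied to a repair-deficient yeast strain. Its growth was then compared with that of cultures given vehicle alone, and inhibition was expressed relative to those controls.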

[8] = NCI Yeast Anticancer Drug Screen. Data for the sgs1 mgt1 strain (AID 161);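 further: 0% = growth of cultures given vehicle only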; details: S. cerevisiae sgs1 mgt1 strain, hits give high values
Method in brief: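 Yeast cells carrying a defined DNA-repair defect were exposed to test compounds. Growth inhibition was measured relative to vehicle-treated controls.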

[9] = NCI Yeast Anticancer Drug Screen. Data for the CLN2oe strain (AID 163);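 further: 0% = growth of vehicle-only control cultures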; details: S. cerevisiae CLN2oe strain, hits give high values
Method in brief: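 Yeast cells carrying a defined cell-cycle control alteration were exposed to test compounds. Growth inhibition was scored against vehicle-treated control cultures.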

[10] = NCI Yeast Anticancer Drug Screen. Data for the cln2 rad14 strain (AID 165);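 further: 0% = growth equal to vehicle treated cultures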; details: S. cerevisiae cln2 rad14 strain, hits give high values
Method in brief: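 Yeast carrying cln2 and rad14 alterations (cell cycle control and DNA damage repair) were exposed to compounds. Growth inhibition was measured against vehicle-treated controls.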

[11] = NCI Yeast Anticancer Drug Screen. Data for the bub3 strain (AID 167); details: S. cerevisiae bub3 mutant strain, hits give high values
Method in brief: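 Yeast carrying a defined mutation is treated with each compound, and growth is compared with that of vehicle-exposed cells to give inhibition.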

[12] = NCI Yeast Anticancer Drug Screen. Data for the wt2 strain (AID 169);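 further: 0% = growth of vehicle-treated yeast cultures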; details: S. cerevisiae wt2 strain growth inhibition, hits give high values
Method in brief: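 Yeast cells were exposed to test compounds, and growth inhibition was measured relative to vehicle-treated controls.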

[13] = NCI Yeast Anticancer Drug Screen. Data for the mlh1 strain (AID 171);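 further: 0% = growth of vehicle-treated control cultures of the same strain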; details: S. cerevisiae mlh1 strain growth inhibition, hits give high values
Method in brief: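 Yeast carrying a defined genetic alteration in DNA damage repair or cell cycle control were exposed to test compounds. Growth inhibition was measured relative to vehicle-treated controls.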

[14] = NCI Yeast Anticancer Drug Screen. Data for the mlh1 rad18 strain (AID 175); details: S. cerevisiae mlh1 rad18 strain growth inhibition, hits give high values
Method in brief: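 Growth inhibition of the yeast strain was measured after compound exposure and expressed relative to vehicle-treated controls. The strain carries defined defects in DNA damage repair.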

[15] = NCI Yeast Anticancer Drug Screen. Data for the rad18 strain (AID 177); details: S. cerevisiae rad18 mutant growth inhibition, hits give high values
Method in brief: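 Yeast carrying a defined DNA damage repair alteration were exposed to compounds. Growth inhibition was expressed relative to vehicle-treated controls.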

[16] = at 5.0 µM (retest, dose inferred, filed as 0.5)
[17] = at 50.0 µM (retest, dose inferred, filed as 5.0)

Measured: growth inhibition

Clc1ccc(/C(=C\c2ccccc2)Cn2ccnc2)cc1
active: [1]; at 33.0 µM 86% | [1]; at 100.0 µM 76% | [3]; at 11.0 µM 92% | [3]; at 33.0 µM 95% | [3]; at 100.0 µM 96% | [4]; at 33.0 µM 71% | [4]; at 100.0 µM 87% | [5]; at 33.0 µM 84% | [5]; [17] 92% | [5]; at 50.0 µM 79% | [5]; at 100.0 µM 85% | [6]; [17] 88% | [6]; at 50.0 µM 82.3% | [7]; at 33.0 µM 81% | [7]; at 100.0 µM 80% | [8]; [17] 95% | [8]; at 50.0 µM 79.7% | [9]; at 33.0 µM 75% | [9]; at 100.0 µM 74% | [10]; [17] 92% | [10]; at 50.0 µM 73.2% | [11]; at 33.0 µM 72% | [11]; [17] 97% | [11]; at 50.0 µM 88.2% | [11]; at 100.0 µM 89% | [12]; at 100.0 µM 77% | [13]; at 100.0 µM 74% | [14]; [17] 94% | [14]; at 50.0 µM 78.6% | [15]; at 11.0 µM 81% | [15]; at 33.0 µM 93% | [15]; at 100.0 µM 92%
inactive: [1]; at 1.2 µM 18% | [1]; at 3.7 µM 34% | [1]; at 11.0 µM 53% | [2]; at 1.2 µM 9% | [2]; at 3.7 µM 12% | [2]; at 11.0 µM 28% | [2]; at 33.0 µM 20% | [2]; at 100.0 µM 39% | [3]; at 1.2 µM 26% | [3]; at 3.7 µM 54% | [4]; at 1.2 µM 14% | [4]; at 3.7 µM 22% | [4]; at 11.0 µM 60% | [5]; at 1.2 µM 22% | [5]; at 3.7 µM 34% | [5]; [16] 52% | [5]; at 11.0 µM 54% | [6]; at 1.2 µM 11% | [6]; at 3.7 µM 21% | [6]; [16] -14% | [6]; at 11.0 µM 37% | [6]; at 33.0 µM 54% | [6]; at 100.0 µM 67% | [7]; at 1.2 µM 38% | [7]; at 3.7 µM 51% | [7]; at 11.0 µM 68% | [8]; [16] 30% | [9]; at 1.2 µM 11% | [9]; at 3.7 µM 21% | [9]; at 11.0 µM 48% | [10]; [16] 26% | [11]; at 1.2 µM 10% | [11]; at 3.7 µM 32% | [11]; [16] 51% | [11]; at 11.0 µM 44% | [12]; at 1.2 µM 20% | [12]; at 3.7 µM 29% | [12]; at 11.0 µM 46% | [12]; at 33.0 µM 54% | [13]; at 1.2 µM 5% | [13]; at 3.7 µM 19% | [13]; at 11.0 µM 39% | [13]; at 33.0 µM 51% | [14]; [16] 42% | [15]; at 1.2 µM 46% | [15]; at 3.7 µM 64%

OB(O)c1ccccc1C#Cc1ccccc1
inactive: [1]; at 1.2 µM 3% | [1]; at 3.7 µM 4% | [1]; at 11.0 µM 8% | [1]; at 33.0 µM 21% | [1]; at 100.0 µM 27% | [2]; at 1.2 µM -2% | [2]; at 3.7 µM -2% | [2]; at 11.0 µM 2% | [2]; at 33.0 µM 8% | [2]; at 100.0 µM 15% | [3]; at 1.2 µM -1% | [3]; at 3.7 µM 3% | [3]; at 11.0 µM 12% | [3]; at 33.0 µM 33% | [3]; at 100.0 µM 34% | [4]; at 1.2 µM 1% | [4]; at 3.7 µM 3% | [4]; at 11.0 µM 8% | [4]; at 33.0 µM 14% | [4]; at 100.0 µM 18% | [5]; at 1.2 µM 5% | [5]; at 3.7 µM 13% | [5]; [16] -14% | [5]; at 11.0 µM 20% | [5]; at 33.0 µM 29% | [5]; [17] 21% | [5]; at 100.0 µM 43% | [6]; at 1.2 µM -1% | [6]; at 3.7 µM 6% | [6]; [16] -5% | [6]; at 11.0 µM 12% | [6]; at 33.0 µM 21% | [6]; [17] 1% | [6]; at 50.0 µM 64.5% | [6]; at 100.0 µM 28% | [7]; at 1.2 µM 2% | [7]; at 3.7 µM 2% | [7]; at 11.0 µM 12% | [7]; at 33.0 µM 27% | [7]; at 100.0 µM 37% | [8]; [16] -16% | [8]; [17] 22% | [9]; at 1.2 µM 7% | [9]; at 3.7 µM 9% | [9]; at 11.0 µM 23% | [9]; at 33.0 µM 43% | [9]; at 100.0 µM 40% | [10]; [16] -12% | [10]; [17] 13% | [10]; at 50.0 µM 55.8% | [11]; at 1.2 µM 8% | [11]; at 3.7 µM 2% | [11]; [16] -20% | [11]; at 11.0 µM 21% | [11]; at 33.0 µM 34% | [11]; [17] 43% | [11]; at 100.0 µM 46% | [12]; at 1.2 µM -2% | [12]; at 3.7 µM -1% | [12]; at 11.0 µM 7% | [12]; at 33.0 µM 23% | [12]; at 100.0 µM 24% | [13]; at 1.2 µM -2% | [13]; at 3.7 µM 6% | [13]; at 11.0 µM 4% | [13]; at 33.0 µM 14% | [13]; at 100.0 µM 14% | [14]; [16] 13% | [14]; [17] 68% | [15]; at 1.2 µM 1% | [15]; at 3.7 µM 2% | [15]; at 11.0 µM 13% | [15]; at 33.0 µM 41% | [15]; at 100.0 µM 54%
active: [5]; at 50.0 µM 96.3% | [8]; at 50.0 µM 76.8% | [11]; at 50.0 µM 76.8% | [14]; at 50.0 µM 75.8%
